Screens as filed in PubChem BioAssay.
Sampled rows, rich in hits. Any-hit rate of the full collection: about 1.1%.
RXFP1 antag: antagonists of human relaxin receptor RXFP1; activity change, negative = inhibition, % at 57.5 µM; Q9HBX9; HEK293-RXFP1, relaxin-stimulated cAMP HTRF, 30 min; stronger effect = lower value; actives 0.59% (n = 350,000); AID 1259400;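 active = activity change of -60% or lower, but not beyond a set lower limit; inconclusive = change between -60% and -40%, or beyond the set limit; inactive = change above -40%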; note: % is set by controls: 0 for no effect and ±100 for the full control effect
gsp ag: gsp mutant agonism; actives 0.13% (n = 340,000); Potency, µM (titrated, usually from 76.9 µM), for inactives: at the highest dose activation (cAMP increase), usual class: activators; gsp mutant cells, cAMP HTRF, 30 min; active = well fitted activation curve with a large enough effect; inconclusive = small, poorly fitted or top-dose-only effect, or another doubt; inactive = no such curve, though single readings can be large or run the other way; cell line not stated here;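 note: phosphodiesterase inhibitor Ro 20-1724 added with compounds to block cAMP breakdown; potency is the fitted concentration of half-maximal effect; nearly all actives have a fitted effect of over 60% in size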
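Cells in DMEM/10% FBS with G418 were pretreated with compounds in DMSO plus […] (300 uM stock) for 30 min at 37C. cAMP was measured by HTRF (cAMP-d2 plus anti-cAMP antibody-K) after 30 min at room temperature.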
TRPV1 potentiator: enhances activation of the human vanilloid receptor TRPV1; Q8NER1; TRPV1-expressing cells, Fluo-8 calcium influx, capsaicin EC20 potentiation; potentiation, % at 8.33 µM; actives 0.02% (n = 320,000); in the data active = potentiation above about 80%; inconclusive = between about 30% and that limit; note: 0% is about no effect
Target sequence (Q8NER1 whole entry, looked up): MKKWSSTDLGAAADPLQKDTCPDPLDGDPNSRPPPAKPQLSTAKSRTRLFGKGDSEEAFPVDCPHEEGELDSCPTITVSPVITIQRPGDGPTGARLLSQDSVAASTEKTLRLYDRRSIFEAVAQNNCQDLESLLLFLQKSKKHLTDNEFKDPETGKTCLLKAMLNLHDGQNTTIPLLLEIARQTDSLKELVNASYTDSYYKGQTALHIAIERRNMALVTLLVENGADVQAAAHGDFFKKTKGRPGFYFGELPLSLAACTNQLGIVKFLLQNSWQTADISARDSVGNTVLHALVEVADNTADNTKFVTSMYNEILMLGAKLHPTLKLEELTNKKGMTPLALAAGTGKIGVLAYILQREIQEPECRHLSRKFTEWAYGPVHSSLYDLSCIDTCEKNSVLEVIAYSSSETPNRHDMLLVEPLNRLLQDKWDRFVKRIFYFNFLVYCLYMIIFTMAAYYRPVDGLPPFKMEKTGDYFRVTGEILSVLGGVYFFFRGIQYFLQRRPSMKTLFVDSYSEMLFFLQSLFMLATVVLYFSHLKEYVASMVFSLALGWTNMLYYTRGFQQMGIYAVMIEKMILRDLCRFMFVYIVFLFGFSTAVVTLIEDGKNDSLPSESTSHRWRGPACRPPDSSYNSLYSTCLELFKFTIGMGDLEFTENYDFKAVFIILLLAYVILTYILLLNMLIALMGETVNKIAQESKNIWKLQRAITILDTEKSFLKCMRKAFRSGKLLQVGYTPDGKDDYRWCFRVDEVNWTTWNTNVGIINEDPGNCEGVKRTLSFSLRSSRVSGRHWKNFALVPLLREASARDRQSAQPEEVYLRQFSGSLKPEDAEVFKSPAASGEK
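Cells expressing TRPV1 were dye-loaded with Fluo-8 and read kinetically: 10 s baseline, 3 min after compound (agonist portion), then 2 min after EC20 capsaicin (allosteric enhancer portion). Calcium-bound dye fluorescence at 480/520 nm.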
gsp antag: gsp mutant antagonism. gsp-mutant cells, cAMP HTRF, 30 min. Potency, µM (series often up to 76.9 µM), for inactives: at the highest dose activity change, negative = inhibition, usual class: inhibitors. actives 0.4% (n = 340,000). AID 624288; calls by dose curve; cell line not stated here;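 note: intracellular cAMP measured with PDE inhibitor Ro 20-1724 present during compound exposure; potency is the fitted concentration of half-maximal effect; % is set by controls: 0 for no effect and ±100 for the full control effect; nearly all actives have a fitted effect of over 65% in size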
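HTRF cAMP read-out (cAMP-d2 plus anti-cAMP antibody-K in lysis buffer, 30 min RT). Before lysis, cells are exposed to compounds with […] for 30 min at 37C in DPBS containing Ca/Mg, BSA and Tween 20.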
TRPV1 ag: activates the human vanilloid receptor TRPV1. Q8NER1. TRPV1-expressing cells, Fluo-8 calcium influx, agonist mode. activation, % at 8.33 µM. actives 0.19% (n = 320,000). AID 540275; in the data active = activation above about 80%; inconclusive = between about 30% and that limit; note: 0% is about no effect
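Cells expressing TRPV1 were dye-loaded with Fluo-8 and read kinetically: 10 s baseline, 3 min after compound (agonist portion), then 2 min after EC20 capsaicin (allosteric enhancer portion). Calcium-bound dye fluorescence at 480/520 nm.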
RXFP1 agonist: RXFP1 (human) receptor agonism; Q9HBX9; HEK293T-RXFP1 cAMP TR-FRET, 30 min; response scale: percent of porcine relaxin response, buffer zero; Potency, µM (doses to about 57.5 µM), for inactives: top-dose activation, actives largely listed as activators; actives 0.3% (n = 370,000); AID 2676; active = well fitted activation curve with a large enough effect; inconclusive = small, poorly fitted or top-dose-only effect; note: potency is the fitted concentration of half-maximal effect; % is set by controls: 0 for no effect and ±100 for the full control effect; nearly all actives have a fitted effect of over 60% in size
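Agonist response is measured as cAMP accumulation in an RXFP1-transfected HEK293T line under PDE4 inhibition. Values are scaled between buffer-only and 29 nM porcine relaxin, and EC50s come from standard Hill equation fits.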
* hit, by the source's call; ? = inconclusive; . = not tested or not shown; ! = a repeat was not active; [ ] = another dose, or the depositor's remark.

SMILES | RXFP1 antag | gsp ag | TRPV1 potentiator | gsp antag | TRPV1 ag | RXFP1 agonist
CCOc1ccc(NC(=S)Nc2ccc(OCC)cc2)cc1 | -19 | 1%[15.4 µM] | -5 | 35µM* | 0 | 1%
O=C(CSc1nc2ccc([N+](=O)[O-])cc2[nH]1)NC1CCCCC1 | -3 | 30% | 3 | 28µM* | ? | 0%
CCOC(=O)[C@H]1[C@H]2COc3cc(OC)ccc3[C@@H]2N2C(=O)c3ccc(C)cc3NC(=O)[C@@]12C | . | . | 5 | -9% | 82* | 2%
N#Cc1ccc(-c2ccc(OCC(O)Cn3nnc4ccccc43)cc2)cc1 (stereo not given) | -5 | -5% | -6 | 32µM* | 9 | 0%
NC(=O)SCC(=O)Nc1ccc(Cl)c(Cl)c1 | -71* | -1% | 1 | 1% | 4 | 2%
COc1ccc(NC(=O)CSc2ncc(-c3ccc(Cl)cc3)[nH]2)cc1OC | -3 | . | . | . | . | -2%
CC(C)C(=O)Nc1cccc(C(F)(F)F)c1 | -8 | . | . | . | . | .
CC(=O)Nc1ccc(S(=O)(=O)N2CCC(C(=O)NCc3ccncc3)CC2)cc1 | 10 | 16% | -4 | 8% | 1 | 0%
COc1cccc(N2CCN(C3C(=O)c4ccccc4N3C(C)=O)CC2)c1 (stereo not given) | -19 | . | . | . | . | -3%
CC(C)(CO)NS(=O)(=O)c1ccc2c(c1)C(=NO)c1cc(S(=O)(=O)NC(C)(C)CO)ccc1-2 | -2 | 7.1µM* | 7 | 5% | 1 | -1%
O=C(COC(=O)C1CCN(S(=O)(=O)c2cccs2)CC1)NCc1ccccc1 | 5 | 16% | -1 | -6% | 2 | 1%
CCOc1ccc(-c2nc(CSCC(=O)N3CCN(c4cccc(OC)c4)CC3)c(C)o2)cc1 | -7 | ? | . | 40µM* | . | 1%
O=S(=O)(Nc1cccc(-c2ccc(N3CCCCCC3)nn2)c1)c1cccc(F)c1 | 11 | 6% | 4 | ? | ? | 2%
Cc1nc2c(c(C)c1CCC(=O)NCc1ccccc1)c(=O)n(C)c(=O)n2C | . | . | . | . | . | 7%
O=C(Nc1nc2ccccc2[nH]1)C12CC3CC(CC(C3)C1)C2 | -14 | 0% | 0 | -23% | 3 | -2%
Cc1cc(/C=C2\SC(=S)NC2=O)c(C)n1-c1ccc(O)cc1 | ? | -2% | 8 | 32µM* | -10 | -2%
COc1ccccc1NS(=O)(=O)c1cc(C)ccc1C | -11 | -21% | 1 | 6.3µM* | 0 | -1%
CC(=O)/C(N=Nc1c(C)n(C)n(-c2ccccc2)c1=O)=C(\C)O | 1 | 11µM* | 18 | 2% | -1 | 20%
COc1ccccc1C1CCN(C(=O)c2ccc(C(C)(C)C)cc2)CC1 | -90* | 33%[15.4 µM] | -2 | -37% | ? | -1%
O=S1(=O)c2ccccc2N(Cc2cccc(C(F)(F)F)c2)c2ccccc21 | -11 | . | . | . | . | 1%
COc1cccc(NC(=O)C2CCN(S(=O)(=O)c3ccc4c(c3)CC(C)N4C(C)=O)CC2)c1 (stereo not given) | -28 | ? | 28 | ? | -2 | 2%
NS(=O)(=O)c1cc(C(=O)NCC2CCCCC2)ccc1Cl | -8 | -17% | 5 | -3% | -1 | 1%
CCc1ccc(/C=C/C(=O)c2ccc(N3CCOCC3)cc2)cc1 | -92* | -4%[15.4 µM] | -1 | -15% | 8 | -3%
O=C(CCC1N=C2c3ccccc3N=C(SCC(=O)NCC3CCCO3)N2C1=O)NCc1ccc(F)cc1 (stereo not given) | -69* | ? | 30 | 6% | 2 | 29%
CC(C)(C)C1CCC(CC2=C(O)c3ccccc3C(=O)C2=O)CC1 (stereo not given) | -13 | . | . | . | . | .
SMILES | RXFP1 antag | gsp ag | TRPV1 potentiator | gsp antag | TRPV1 ag | RXFP1 agonist
COC(=O)c1cc(C)nc2c1c(=O)nc(SCc1ccccc1Cl)n2C1CC1 | ? | . | . | . | . | 10%
O=C1c2ccccc2CN1CCSC(=S)N1CCOCC1 | -3 | 2% | -11 | 3% | 21 | 0%
O=C(CCC(=O)N1CCCC(Nc2ccccc2)C1)c1ccc(F)cc1 (stereo not given) | 1 | 24% | -5 | 2% | 86* | -4%
CCN(C(=O)COC(=O)c1cccc(S(=O)(=O)N2CCOCC2)c1)C1CCS(=O)(=O)C1 (stereo not given) | -8 | -2% | -3 | 13% | 0 | -1%
Cc1cccc(Cn2c(C)c(CNC3CCCCC3)c(C(=O)O)c2C)c1 | 1 | . | . | . | . | -4%
C=CCOc1c(Br)cc(CNc2ccc3[nH]c(=O)[nH]c3c2)cc1OCC | -14 | -26%[15.4 µM] | -1 | 2% | 87* | 1%
Cc1cccc(NC(=O)C2CCN(C(=O)c3ccc(Cl)cc3)CC2)n1 | 5 | 0% | -7 | -3% | 8 | 2%
CCN1CCN(Cc2c(O)ccc3c(=O)c(Oc4ccccc4Cl)c(C(F)(F)F)oc23)CC1 | . | . | . | . | . | 32µM*
Cc1cc(C=O)c(C)n1-c1ccc(NC2CCCC2)c([N+](=O)[O-])c1 | -65* | 1%[15.4 µM] | -6 | -12% | 3 | 0%
O=c1cc(-c2c(O)c3ccccc3n(Cc3ccccc3)c2=O)[nH][nH]1 | -84* | 0%[15.4 µM] | 5 | -16% | 1 | 1%
CCNC(=S)NCc1ccc(OC)c(OC)c1 | 0 | -1%[15.4 µM] | -18 | 10% | 9 | 3%
COc1cc(OC)c2c(C)c(CC(=O)N3CCCCC3)c(=O)oc2c1 | 5 | . | . | . | . | 4%
CC(C)Cn1c(-c2csc3ccccc23)n[nH]c1=S | -2 | -40% | -11 | -11% | -2 | -2%
CCCC(=O)Oc1c(Sc2ccc(C)cc2)c(C)nn1-c1ccccc1 | 4 | . | . | . | . | 0%
COC(=O)c1ccc(COc2ncnc3ccccc23)o1 | 8 | 14%[15.4 µM] | -1 | 13% | 2 | 16µM*
O=C(N/N=C/c1ccccc1[N+](=O)[O-])c1cnccn1 | 3 | -2%[15.4 µM] | -6 | 2% | -2 | 3%
C/C(=N\Nc1ccc(Cl)c(C(=O)O)c1)c1ccc(N2CCOCC2)cc1 | -4 | -16%[15.4 µM] | ? | 4% | 1 | 0%
N#Cc1c(C(F)(F)F)cc(-c2cccc(Cl)c2)[nH]c1=O | -13 | 4% | -5 | 35µM* | -1 | 3%
CCOC(=O)N1CCN(c2ccc(C(C)=O)cc2F)CC1 | 1 | -52% | -12 | -7% | 3 | 0%
